Measured values from PubChem BioAssay AID588800 (Johns Hopkins Ion Channel Center, 2011).
Active and inactive are the calls of the source.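 Rule for the calls: active = peak inhibition of the KCNQ2 potassium channel above 30% at some tested dose, plus a fitted dose response curve; inactive = no inhibition at any dose, or no curve.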

target: Potassium voltage-gated channel subfamily KQT member 2 (Rattus norvegicus) (UniProt O88943); experiment: blockade of KCNQ2 thallium flux – cell-based, FluxOR thallium flux, CRC set 2, selectivity assay for KCNK9 inhibitor project, SAR follow-up (AID 588800); settings: KCNQ2-expressing cells; series mostly up to 30 µM
Sequence (O88943 whole entry, looked up): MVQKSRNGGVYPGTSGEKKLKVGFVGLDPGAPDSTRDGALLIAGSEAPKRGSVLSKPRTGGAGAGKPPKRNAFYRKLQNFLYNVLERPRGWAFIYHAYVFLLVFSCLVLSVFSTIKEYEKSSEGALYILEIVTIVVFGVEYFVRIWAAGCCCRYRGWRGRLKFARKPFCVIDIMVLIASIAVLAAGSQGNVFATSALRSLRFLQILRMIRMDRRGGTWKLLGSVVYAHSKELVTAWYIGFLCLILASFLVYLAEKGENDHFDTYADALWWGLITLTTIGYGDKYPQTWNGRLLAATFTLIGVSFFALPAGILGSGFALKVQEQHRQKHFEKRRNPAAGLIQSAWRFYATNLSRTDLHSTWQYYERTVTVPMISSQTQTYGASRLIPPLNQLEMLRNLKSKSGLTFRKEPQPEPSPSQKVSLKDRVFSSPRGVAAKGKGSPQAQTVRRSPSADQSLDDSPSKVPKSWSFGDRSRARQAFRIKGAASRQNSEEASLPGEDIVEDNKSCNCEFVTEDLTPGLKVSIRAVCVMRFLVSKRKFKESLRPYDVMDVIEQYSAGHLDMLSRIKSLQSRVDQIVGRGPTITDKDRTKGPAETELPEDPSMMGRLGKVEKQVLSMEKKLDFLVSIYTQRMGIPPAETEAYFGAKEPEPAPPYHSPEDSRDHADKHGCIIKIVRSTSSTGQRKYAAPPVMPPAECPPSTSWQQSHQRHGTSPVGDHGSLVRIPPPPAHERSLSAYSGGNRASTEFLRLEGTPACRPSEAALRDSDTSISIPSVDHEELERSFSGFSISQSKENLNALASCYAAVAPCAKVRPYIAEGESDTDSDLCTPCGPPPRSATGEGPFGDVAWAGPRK

outcome, inactive:
CC(c1ccccc1)n1c(-c2ccco2)n[nH]c1=S (stereo not given)
COc1ccccc1C(=O)Nc1cccc(NC(=O)c2cccc(C)c2)c1
CCOc1ccccc1C(=O)Nc1cccc(NC(=O)C2CCCC2)c1
CCOc1ccccc1NC(=O)c1cccc(NC(=O)c2cccc(Cl)c2)c1
Cc1cccc(C(=O)Nc2cccc(NC(=O)c3ccccc3C(F)(F)F)c2)c1
O=C(Nc1cccc(NC(=O)c2cccc(C(F)(F)F)c2)c1)c1ccccc1
Cc1cccc(C(=O)Nc2cccc(NC(=O)c3ccccc3C(C)C)c2)c1
CCOc1ccccc1NC(=O)c1cccc(NC(=O)c2ccc(C)cc2)c1
CC(C)(C)c1ccc(C(=O)Nc2cccc(NC(=O)c3ccccc3)c2)cc1
COc1cccc(-c2n[nH]c(=S)n2C(C)C2CC3CCC2C3)c1 (stereo not given)
Cc1cccc(C(=O)Nc2cccc(NC(=O)c3ccc(C(F)(F)F)cc3)c2)c1
CCOc1ccccc1NC(=O)c1cccc(NC(=O)c2ccccc2C)c1
CC(C1CC2CCC1C2)n1c(-c2ccsc2)n[nH]c1=S (stereo not given)
CCOc1ccccc1NC(=O)c1cccc(NC(=O)C2CCOC2)c1 (stereo not given)
COc1ccc(C(=O)Nc2cccc(NC(=O)c3cccc(C)c3)c2)cc1
Cc1cccc(C(=O)Nc2cccc(NC(=O)c3ccccc3OC(F)(F)F)c2)c1
CCOc1ccccc1NC(=O)c1cccc(NC(=O)CC2CCCCC2)c1
O=C(Nc1ccccc1Cl)c1cccc(NC(=O)C2CCCC2)c1
CCOc1ccccc1NC(=O)c1cccc(NC(=O)C2CCCC2)c1
CCOc1ccccc1NC(=O)c1cccc(NC(=O)c2ccc(C(F)(F)F)cc2)c1
CCOc1ccccc1NC(=O)c1cccc(C(=O)NC2CCCC2)c1
COc1cccc(C(=O)Nc2cccc(NC(=O)c3cccc(C)c3)c2)c1
Cc1ccccc1-c1n[nH]c(=S)n1C(C)C1CC2CCC1C2 (stereo not given)
COc1ccccc1NC(=O)c1cccc(NC(=O)C2CCCC2)c1
COc1ccc(C(=O)Nc2cccc(NC(=O)c3ccccc3)c2)cc1
Cc1ccccc1C(=O)Nc1cccc(NC(=O)c2ccccc2)c1
O=C(Nc1cccc(NC(=O)c2ccccc2C(F)(F)F)c1)c1ccccc1
CCOc1ccccc1NC(=O)c1cccc(NC(=O)c2ccccc2)c1
Cc1cccc(C(=O)Nc2cccc(NC(=O)c3cccc(C)c3)c2)c1
CCOc1ccccc1NC(=O)c1cccc(NC(=O)CC2CCCC2)c1
Cc1cccc(C(=O)Nc2cccc(NC(=O)c3ccc(C(C)(C)C)cc3)c2)c1
Cc1cccc(C(=O)Nc2cccc(NC(=O)c3cccs3)c2)c1
COc1cccc(C(=O)Nc2cccc(NC(=O)c3ccccc3)c2)c1
O=C(Nc1cccc(NC(=O)c2ccoc2)c1)c1ccccc1
Cc1cccc(C(=O)Nc2cccc(NC(=O)c3ccccc3C)c2)c1
